Source: PubChem
In the library only some 19% were active in any assay of this set; here they are far more common.
Pf growth 96h – P. falciparum growth inhibition at 96 hour, primary screen for plastid delayed-death inhibitors. P. falciparum luciferase reporter growth, 96 h. Potency, µM (series often up to 28.7 µM), for inactives: at the top dose activity change, negative = inhibition, actives largely listed as inhibitors. hit rate 6.9% among 320,000. AID 504834; note: potency is the fitted concentration of half-maximal effect; % is set by controls: 0 for no effect and ±100 for the full control effect
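Compounds incubated with erythrocytes infected by luciferase-expressing P. falciparum (2% hematocrit, 0.05% parasitemia final) for 96 hours, 37 C in 5% CO2. Growth inhibition scored as decreased luciferase luminescence.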
Pf growth 48h – P. falciparum growth inhibition at 48 hours (one generation); P. falciparum luciferase growth in erythrocytes, 48 h; Potency, µM (titrated, usually from 28.7 µM), for inactives: top-dose activity change, negative = inhibition, most hits filed as inhibitors; hit rate 5.9% among 310,000; note: potency is the fitted concentration of half-maximal effect; % is set by controls: 0 for no effect and ±100 for the full control effect
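Read-out is firefly luciferase luminescence from an integrated reporter in P. falciparum, so falling signal marks reduced parasite growth. Infected erythrocytes were at 2% hematocrit and 0.1% parasitemia (final) in Albumax-supplemented RPMI 1640.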
LASV entry inh – Lassa virus entry inhibition. AID 540256. hit rate 1.2% among 300,000. Potency, µM (series often up to 37.9 µM), without a hit: at the top dose activity change, negative = inhibition, most hits filed as inhibitors. Lassa virus pseudotype entry inhibition, cell reporter; calls by dose curve; tested in HEK293 cells; note: potency is the fitted concentration of half-maximal effect; % is set by controls: 0 for no effect and ±100 for the full control effect; nearly all actives have a fitted effect of over 50% in size
Marburg entry inh – inhibitors of Marburg virus binding or cell entry; Marburg virus pseudotyped entry inhibition, cell reporter; Potency, µM (titrated, usually from 37.8 µM), for the others: top-dose activity change, negative = inhibition, most hits filed as inhibitors; hit rate 1.8% among 300,000; calls by dose curve; tested in HEK293 cells; note: potency is the fitted concentration of half-maximal effect; % is set by controls: 0 for no effect and ±100 for the full control effect
CHX counter – counter-screen for Shiga toxin inhibitors: cycloheximide protein synthesis inhibition; cell reporter, cycloheximide protein synthesis inhibition counterscreen; max response, %; hit rate 12% among 300,000; AID 2314; in the data active = max response mostly above about 13%, no sharp cut-off; inactive = mostly below about 14%; note: read at 38.3 µM for the half of the compounds with a filed dose; 0% is about no effect
Shiga inhibitor – inhibitors of Shiga toxin in Vero cells; inhibition, % at 38.7 µM; AID 2315; hit rate 9.2% among 290,000; Vero cells, Shiga toxin protein synthesis inhibition reporter; in the data active = inhibition mostly above about 28%, no sharp cut-off; inactive = mostly below about 43%; note: 0% is about no effect
An asterisk follows results filed as active; ? = inconclusive; . = no result given; [ ] = another dose, or the depositor's remark. Unless noted, calls come from the whole dose curve; as a rule, active = well fitted inhibition curve with a large enough effect; inconclusive = small, poorly fitted or top-dose-only effect, or another doubt; inactive = no such curve, though single readings can be large or run the other way.

SMILES	Pf growth 96h	Pf growth 48h	LASV entry inh	Marburg entry inh	CHX counter	Shiga inhibitor
O=C(N/N=C/c1cc(Br)c(Br)o1)C(O)c1ccccc1 (stereo unspecified)	?	-15%	0%	-7%[46.1 µM]	2	12
O=C(c1cc(-c2ccccc2)on1)N1CCN(C(=O)c2ccco2)CC1	1%	33%	2%	27%	19*	38
O=C(NCCc1ccc(Cl)cc1)c1cnccn1	9%	66%	21%[46.1 µM]	?	17*	9
COc1ccc(-c2nc(-c3cccs3)no2)cc1	261%	115%	1.8µM*	?	10	-13
Cc1cccc(-n2c3nc(=O)[nH]c(=O)c-3cc3c(C)nn(-c4ccccc4)c32)c1C	?	-9%	15%[46.1 µM]	-1%[46.1 µM]	-3	-8
CCOc1ccccc1CNc1ncnc2onc(-c3ccc(F)cc3)c12	.	.	23%[46.1 µM]	.	.	.
COc1cccc(-c2nc(-c3ccc(NC(=O)c4ccncc4)cc3)no2)c1	?	.	-15%	?	-1	51
Oc1ccc(/C=N/N(Cc2ccccc2)c2ccccc2)c(O)c1O	?	?	?	12%[46.1 µM]	10	7
CC(C)(C)NC(=S)N1CCC(C(=O)c2ccc(F)cc2)CC1	?	?	.	.	-2	-9
CC1CCN(CC(O)COC2CC(C)CCC2C(C)C)CC1 (stereo unspecified)	?	12µM*	.	.	-3	18
C=CCN(c1ccccc1)S(=O)(=O)c1ccc(Cl)c(C(=O)OCC(=O)NCCCN2CCCC2=O)c1	14%	-7%	7%	3%	-1	-20
Cc1ccc(C(C(=O)NC(C)(C)C)N(Cc2cccs2)C(=O)c2csnn2)cc1 (stereo unspecified)	.	.	7%	-19%	.	.
CC(=O)Nc1ccc(C(=O)COC(=O)c2c(C)noc2C)c(F)c1	?	-27%	3%	5%	.	.
C=C1c2ccccc2NC(=S)N1Cc1ccc2c(c1)OCO2	94%	18%	10%	?	41*	65*
CCOC(=O)c1sc(NC(=O)c2cccc(S(=O)(=O)N(CC)CC)c2)cc1C	2.1µM*	.	?	?	0	-8
Cc1cc(C)c(C#N)c(SCc2cc3c(cc2Cl)OCO3)n1	-3%	32%	-24%	?	-5	-7
O=C(Nc1nc(-c2ccc3c(c2)OCO3)cs1)C1CC1	94%	65%	.	.	44*	66*
CCCCc1nnc(NC(=O)c2ccc(N3CCCC3=O)cc2)s1	51%	-15%	4%	13%	.	.
O=C(NCc1ccco1)c1cc2cc(Br)ccc2o1	?	16%	.	.	35*	87*
COc1cc(/C=N/NC(N)=S)ccc1OCC(=O)Nc1ccc(C)cc1	29%	18%	12%	-29%[46.1 µM]	-1	-6
COc1cc(NC(=O)CSc2nc(-c3ccc(C)cc3)nc3c2Cc2ccccc2O3)cc(OC)c1	.	.	3%[46.1 µM]	15%[46.1 µM]	.	.
C/C(=N\NS(C)(=O)=O)c1ccc(C)cc1	447%	13%	-5%	5%	-2	-1
CCOC(=O)Cc1csc(NC(=O)Cc2ccccc2)n1	5%	19%	2%[46.1 µM]	15%[46.1 µM]	2	-16
COc1cccc(-c2nn(C)c3sc(C(=O)NCc4ccc5c(c4)OCO5)cc23)c1	28%	.	.	0%	-2	-10
CCCCC(=O)N1CCN(c2nc3ccc(Cl)cc3s2)CC1	45%	46%	-7%[46.1 µM]	?	45*	43*
SMILES	Pf growth 96h	Pf growth 48h	LASV entry inh	Marburg entry inh	CHX counter	Shiga inhibitor
COc1ccc(OCc2cc(C(=O)N[C@H]3CCCCNC3=O)no2)c(Cl)c1	-24%	40%	?	11%	49*	58*
Cc1ccc(N=C2NC(=O)/C(=C/C=C/c3ccco3)S2)cc1	?	?	?	-5%	13	27
CCOC(=O)c1c(NC(=O)CS(=O)(=O)c2ccc(C)cc2)sc2c1CCC(C)C2 (stereo unspecified)	.	.	-6%[46.1 µM]	.	.	.
CCOC(=O)Cc1csc(-n2sc3ccccc3c2=O)n1	.	.	.	4%	38*	33
COc1ccc2cc3c(N)nn(C(=O)c4ccc(F)cc4)c3nc2c1	?	?	.	.	-1	-16
Cc1cccc(N2CCN(C(=O)C3CCN(c4ncnc5c4nc4n5CCCCC4)CC3)CC2C)c1 (stereo unspecified)	12µM*	0%	10µM*	?	0	-13
CCOC(=O)c1c(NC(=O)N/N=C/c2ccc(O)c(OC)c2)sc(C(C)=O)c1C	?	?	.	.	0	8
CCC(C)(C)NC(=O)C(c1sccc1C)N(Cc1ccco1)C(=O)c1csnn1 (stereo unspecified)	11%	?	?	-16%[46.1 µM]	-6	8
CCOc1ccc(-c2nnc(NC(=O)c3ccc(OCC(C)C)c(OC)c3)o2)cc1	?	0%	-24%	-17%	25*	45
COc1ccc(C(=O)N/C(=C\c2ccco2)C(=O)OCc2ccco2)cc1	-15%	7%	12%	7%	34*	93*
Cc1cccc(N2CCN(C3(c4ccccc4)C(=O)c4ccccc4C3=O)CC2C)c1 (stereo unspecified)	.	.	-23%[46.1 µM]	-2%[46.1 µM]	.	.
CCOC(=O)c1c(CSc2cccs2)n(C)c2cc(Br)c(O)c(CN(C)C)c12	15%	13µM*	?	?	-2	15
Cc1ccc(-n2nc3c(=O)n(C(C)C(=O)O)nc(C)c3c2C)cc1 (stereo unspecified)	.	.	-8%[46.1 µM]	14%[46.1 µM]	.	.
Cn1ncc2c(N3CCN(c4ccc(Cl)c(Cl)c4)CC3)ncnc21	?	9.3µM*	3%	18%[46.1 µM]	-4	-3
CCCNC(=O)Nc1ccc2c(c1)nc(C)n2C	168%	56%	27%	2%[46.1 µM]	17	33
CC(NC(=O)NCCCC(=O)O)(C(F)(F)F)C(F)(F)F	5%	.	7%	14%	-2	39
O=C(O)C(=O)Nc1nc(-c2ccc3c(c2)OCCO3)cs1	21%	38%	.	.	14*	26*
O=C(c1ccco1)N(Cc1cccs1)c1ccc(F)cc1	.	.	14%[46.1 µM]	-14%[46.1 µM]	.	.
Cc1ccc(S(=O)(=O)N(CC2CO2)c2ccccc2[N+](=O)[O-])cc1 (stereo unspecified)	1%	-12%	-3%[46.1 µM]	?	-3	-25
CC(C)CC(=O)Nc1nnc(S(=O)(=O)N2CCc3ccccc32)s1	1%	20%	-5%[46.1 µM]	.	2	-2
Cc1ccc2[nH]c3c(N4CCN(Cc5ccc6c(c5)OCO6)CC4)ncnc3c2c1	.	?	.	1%	-3	-6
Fc1ccc(-c2csc3ncnc(N4CCN(c5ccccc5)CC4)c23)cc1	5.9µM*	12µM*	?	?	-4	-8
O=C(Cc1ccc2c(c1)OCCO2)Nc1cc(C(F)(F)F)ccc1N1CCOCC1	?	15µM*	?	0%	.	.
Cc1cccc(Nc2nnc(SCC(=O)NCc3cccs3)s2)c1	-28%	12%	.	.	19*	62*
Cc1ccc2cc3c(nc2c1)OCC3	59%	55%	-21%	1%[46.1 µM]	32*	47*
O=C(CN1CCN(C(=O)c2ccc(-c3nc4ccccc4s3)o2)CC1)Nc1ccc(F)cc1	13µM*	12µM*	.	.	.	.
Cc1cccc(OCC(=O)Nc2cc(S(=O)(=O)N3CCCCC3)ccc2N2CCN(C)CC2)c1	?	?	.	.	-6	-14
